# Only some compounds are listed: those with a hit (about 10% of all), similar ones and a draw of the others.
# G9a inh = inhibitors of human histone lysine methyltransferase G9a; G9a H3K9 monomethylation, AlphaScreen, 2 h; AID 504332; Q96KQ7; 350,000 tested, 8.8% active; Potency, µM (titrated, usually from 102 µM), inactives show at the highest dose activity, negative = inhibition, most hits filed as inhibitors; note: potency is the fitted concentration of half-maximal effect; % is set by controls: 0 for no effect and ±100 for the full control effect; nearly all actives have a fitted effect of over 75% in size
#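 Quantitative HTS format: methyltransferase activity on a biotin-tagged H3K9 peptide is measured by AlphaScreen, using a rabbit anti-monomethyl-H3K9 antibody with streptavidin donor and anti-IgG acceptor beads. Final levels are 20 nM enzyme, 500 nM peptide, 20 uM SAM; 2 h RT.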
# JMJD2A Tudor = JMJD2A Tudor domain (human) inhibition | 390,000 tested, 4.4% active | Potency, µM (series often up to 114 µM), inactives show at the highest dose activity change, negative = inhibition, actives largely listed as inhibitors | AlphaScreen JMJD2A-Tudor / H3K4me3 peptide binding; note: potency is the fitted concentration of half-maximal effect; % is set by controls: 0 for no effect and ±100 for the full control effect; nearly all actives have a fitted effect of over 50% in size
# HP1b binding inh = inhibitors of HP1-beta chromodomain binding to methylated histone tails; P83916; AlphaScreen HP1-beta / biotin-H3K9me3 peptide binding; Potency, µM (top dose mostly 114 µM), for inactives: at the highest dose activity change, negative = inhibition, usual class: inhibitors; 390,000 tested, 0.56% active; AID 540317; note: potency is the fitted concentration of half-maximal effect; nearly all actives have a fitted effect of over 70% in size
#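 AlphaScreen: HP1-beta (50 nM) preformed 30 min with biotin-H3(1-18)K9me3 peptide (50 nM) in PBS pH 7.4, 0.01% Tween-20. Compound added for 30 min at RT, then streptavidin donor/nickel chelate acceptor beads (10 ug/mL) for 30 min.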
# Six1-Eya2 blk = inhibitors of human Six1/Eya2 interaction. Q15475+O00167. activity change, % (no concentration beside the values). AlphaScreen GST-Six1/His-Eya2 binding, biochemical; stronger effect = lower value. 360,000 tested, 0.56% active; in the data active = activity change below about -65%; inconclusive = mostly about -30% to -63%; note: % is set by controls: 0 for no effect and ±100 for the full control effect
#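 Six1/Eya2 binding was read as AlphaScreen signal after compounds were pinned into GST-Six1 plus His-tagged Eya2 (5X stock 250/500 nM) in pH 8.0 Tris/NaCl/TCEP buffer, beads added, then incubated 1 h, 37 C, dark.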
# CtBP-E1A inh = CtBP/E1A binding inhibition. AID 651724. 340,000 tested, 0.49% active. activity change, % (concentration not given with the values). AlphaScreen GST-E1A/His-CtBP binding, 1536-well; stronger effect = lower value; in the data active = activity change below about -65%; inconclusive = mostly about -30% to -63%; note: % is set by controls: 0 for no effect and ±100 for the full control effect
#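 Steps: dispense buffer (Tris pH 8.0, NaCl 300 mM, TCEP 1 mM, BSA, Tween 20); add 5X protein mix (GST-E1A, His-CtBP, 125 nM each); pin 23 nL compound; 2 h at 37 °C, dark; add 5X beads (50 ug/mL); 1 h; read.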
# BAZ2B inh = BAZ2B (human) inhibition; Potency, µM (series often up to 114 µM), for inactives: at the top dose activity change, negative = inhibition, hits mostly inhibitors; 360,000 tested, 4.4% active; AlphaScreen BAZ2B-H3K14Ac peptide displacement; note: potency is the fitted concentration of half-maximal effect; % is set by controls: 0 for no effect and ±100 for the full control effect; nearly all actives have a fitted effect of over 60% in size
#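 In this displacement format the biotinylated H3(5-23) peptide acetylated at Lys14 serves as ligand at 50 nM, with BAZ2B at 50 nM in PBS pH 7.4 containing 0.01% Tween-20. Donor and acceptor beads are 10 ug/mL final.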
# Numbers without * were called inactive; ? = inconclusive; · = no result shown; [ ] = remark or other dose. Unless noted, calls come from the whole dose curve; as a rule, active = well fitted inhibition curve with a large enough effect; inconclusive = small, poorly fitted or top-dose-only effect; inactive = no such curve, though single readings can be large or run the other way.
SMILES,G9a inh,JMJD2A Tudor,HP1b binding inh,Six1-Eya2 blk,CtBP-E1A inh,BAZ2B inh
CCN(CC)C(=O)CC(c1ccc(F)cc1)c1ccco1 (stereo not drawn),14µM*,-7%,20%,-4,5,-26%
COc1ccc(CCNC(=O)C2CCCN(c3nc4c(C)cc(C)cc4s3)C2)cc1OC (stereo not drawn),2%[59 µM],-21%,12%,·,·,1%
COc1ccc(-c2nc3cccc(C)n3c2NCc2ccco2)cc1OC,45µM*,?,-16%,-7,11,50µM*
O=S1(=O)N=C(Oc2ccc(Cl)cc2)c2ccccc21,·,100µM*,·,·,·,·
O=C(Cn1c(=O)n(Cc2ccco2)c(=O)c2ccccc21)Nc1ccc(Cl)cc1Cl,2%[59 µM],-7%,8%,·,·,0%
C=CCOc1c(Cl)cc(CNc2ccc(C)c(Cl)c2)cc1OC,58%[59 µM],·,·,·,·,9%
O=C(N/N=C/c1ccco1)Nc1ccccc1,79µM*,-10%,0%,-6,4,2%
CCOc1ccccc1NC(=O)C(=O)N/N=C/c1cc(Br)ccc1O,14%,?,23%,-14,?,8.9µM*
COc1ccc(-c2[nH]c(-c3cccc(OC)c3)nc2SCC(=O)NCc2ccco2)cc1,18µM*,?,-15%,-20,-7,?
Cc1ccccc1C(=O)Oc1cc(N)n(S(C)(=O)=O)n1,-20%,-8%,40%,-15,-5,-17%
COc1ccc(CNC(=O)C(=O)NCC(c2cccs2)S(=O)(=O)c2cccs2)cc1 (stereo not drawn),6%[59 µM],-9%,1%,·,·,-10%
COc1ccc(-c2[nH]ncc2C(=O)NCc2ccccc2OC)cc1,14%[59 µM],8%,39%,·,·,7%
CCC(=O)Nc1cc(ON=C(C)C)cc([N+](=O)[O-])c1,14%,2%,31%,2,-17,-29%
CCOC(=O)c1ccccc1NC(=O)CSc1cn(CC(=O)N2CCOCC2)c2ccccc12,-25%[59 µM],-6%,29%,·,·,?
O=C1c2ccccc2C(Nc2cccnc2)N1Cc1ccccc1Cl (stereo not drawn),?,-11%,43%,-3,-7,4%
COc1cc(/C=C/c2nc3ccccc3s2)cc(OC)c1O,50µM*,-7%,17%,12,3,?
COc1ccc(C/C(C)=N/Nc2nc(C)cc(=O)[nH]2)cc1,40µM*,-15%,31%,0,3,-2%
COc1ccc(CNC(=O)c2sc3nc4n(c(=O)c3c2C)CCCC4)cc1,14µM*,89µM*,56%,·,·,45µM*
COc1ccc(-c2nc3ccc(Cl)cc3c(=O)n2Cc2ccccc2)cc1COc1ccc(NC(C)=O)cc1,·,-14%,·,·,·,·
Cc1cc(-c2n[nH]c(=S)n2/N=C/C=C/c2ccco2)n[nH]1,2.5µM*,2.8µM*,4%,1,-4,50µM*
CC(C)=NOc1cc(NC(=O)CCl)cc([N+](=O)[O-])c1,56µM*,-12%,42%,1,-18,-11%
CC(=O)Oc1ccc(-c2ccc(C(=O)NCCc3ccc(S(N)(=O)=O)cc3)cc2)cc1,71µM*,-22%,-21%,14,1,-6%
Cc1ccc(-n2c(C)nc3ncnc(-c4ccccc4)c32)cc1,9%[59 µM],-6%,-1%,-4,-15,2%
N#Cc1c(N2CCN(c3ccc(F)cc3)CC2)nc(N)c2c(N)nc3c(c12)CC(=O)N3C1CC1,?,-29%,-19%,-82*,-78*,?
Cn1c2c(c3cnc4cc(Cl)ccc4c31)CN(Cc1ccc(Cl)cc1)CC2,·,-15%[57.1 µM],11%[57 µM],·,·,·
